# Laboratory results taken from the supplement of paper PMC8728848.
# This excerpt belongs to a sample that is enriched for the strongest signals.
# How the values were obtained:
# Experiment in all cases: glycan array binding signal (z-score within array); higher = stronger binding
# Conditions in all cases: glycan notation: IUPAC condensed, linker removed; mutation: D57L
# [1] = molecular target: Fuc(a1-2)Gal(b1-3)GlcNAc(b1-2)Man(a1-3)[Fuc(a1-2)Gal(b1-3)GlcNAc(b1-2)Man(a1-6)]Man(b1-4)GlcNAc(b1-4)GlcNAc
# Summary of the method: (§1)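 From the Consortium for Functional Glycomics database, 3228 arrays were curated, keeping only those whose protein sequence was available. Binding is given as a within-array Z-score averaged across arrays sharing a protein sequence and across linkers. Negative Z-scores can be read as non-binding.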
# [2] = molecular target: Fuc(a1-2)Gal(b1-3)GlcNAc(b1-3)Gal(b1-4)Glc
# Summary of the method: as §1
# [3] = molecular target: Fuc(a1-2)Gal(b1-3)GlcNAc(b1-3)[Gal(b1-4)GlcNAc(b1-6)]Gal(b1-4)Glc
# Summary of the method: as §1
# [4] = molecular target: Fuc(a1-2)Gal(b1-3)GlcNAc(b1-3)[Neu5Ac(a2-6)Gal(b1-4)GlcNAc(b1-6)]Gal(b1-4)Glc
# Summary of the method: as §1
# [5] = molecular target: Fuc(a1-2)Gal(b1-4)Fuc(a1-3)]GlcNAc(b1-2)Man(a1-3)[Fuc(a1-2)Gal(b1-4)[Fuc(a1-3)]GlcNAc(b1-2)Man(a1-6)]Man(b1-4)GlcNAc(b1-4)GlcNAc
# Summary of the method: as §1
# [6] = molecular target: Fuc(a1-2)Gal3S(b1-4)GlcNAc
# Summary of the method: as §1
# [7] = molecular target: Fuc(a1-2)Gal6S(b1-3)GlcNAc6S
# Summary of the method: as §1
# [8] = molecular target: Fuc(a1-2)[Gal(a1-3)]Gal(b1-3)GalNAc(b1-3)Gal(a1-4)Gal(b1-4)Glc
# Summary of the method: as §1
# [9] = molecular target: Fuc(a1-2)[Gal(a1-3)]Gal(b1-4)GlcNAc(b1-2)Man(a1-3)[Fuc(a1-2)[Gal(a1-3)]Gal(b1-4)GlcNAc(b1-2)Man(a1-6)]Man(b1-4)GlcNAc(b1-4)[Fuc(a1-6)]GlcNAc
# Summary of the method: as §1
# [10] = molecular target: Fuc(a1-2)[Gal(a1-3)]Gal(b1-4)GlcNAc(b1-6)GalNAc
# Summary of the method: as §1
# [11] = molecular target: Fuc(a1-3)[Gal3S(b1-4)]GlcNAc6S
# Summary of the method: as §1
# Gal(a1-3)GalNAc = molecular target: Gal(a1-3)GalNAc
# Summary of the method: as §1
# [12] = molecular target: Gal(b1-3)GalNAc(b1-4)Gal(b1-4)Glc
# Summary of the method: as §1
# [13] = molecular target: Gal(b1-3)GlcNAc(b1-3)Gal(b1-4)GlcNAc
# Summary of the method: as §1
# [14] = molecular target: Gal(b1-3)[Fuc(a1-4)]GlcNAc(b1-2)Man(a1-3)[Gal(b1-3)[Fuc(a1-4)]GlcNAc(b1-2)Man(a1-6)]Man(b1-4)GlcNAc(b1-4)[Fuc(a1-6)]GlcNAc
# Summary of the method: as §1
# [15] = molecular target: Gal(b1-4)GlcNAc(a1-6)Gal(b1-4)GlcNAc
# Summary of the method: as §1
# [16] = molecular target: Gal(b1-4)GlcNAc(b1-2)Man(a1-3)[Man(a1-6)]Man(b1-4)GlcNAc(b1-4)GlcNAc
# Summary of the method: as §1
# [17] = molecular target: Gal(b1-4)GlcNAc(b1-2)Man(a1-6)Man(b1-4)GlcNAc(b1-4)GlcNAc
# Summary of the method: as §1
# [18] = molecular target: Gal(b1-4)GlcNAc(b1-3)Gal(b1-4)GlcNAc(b1-2)[Gal(b1-4)GlcNAc(b1-3)Gal(b1-4)GlcNAc(b1-6)]Man(a1-6)[Gal(b1-4)GlcNAc(b1-3)Gal(b1-4)GlcNAc(b1-2)Man(a1-3)]Man(b1-4)GlcNAc(b1-4)GlcNAc
# Summary of the method: as §1
# [19] = molecular target: Gal(b1-4)GlcNAc(b1-3)Gal(b1-4)GlcNAc(b1-3)Gal(b1-4)GlcNAc(b1-2)Man(a1-3)[Gal(b1-4)GlcNAc(b1-3)Gal(b1-4)GlcNAc(b1-3)Gal(b1-4)GlcNAc(b1-2)Man(a1-6)]Man(b1-4)GlcNAc(b1-4)[Fuc(a1-6)]GlcNAc
# Summary of the method: as §1
# [20] = molecular target: Gal(b1-4)GlcNAc(b1-3)Gal(b1-4)GlcNAc(b1-3)Gal(b1-4)GlcNAc(b1-3)Gal(b1-4)GlcNAc(b1-3)Gal(b1-4)GlcNAc(b1-2)Man(a1-3)[Gal(b1-4)GlcNAc(b1-3)Gal(b1-4)GlcNAc(b1-3)Gal(b1-4)GlcNAc(b1-3)Gal(b1-4)GlcNAc(b1-3)Gal(b1-4)GlcNAc(b1-2)Man(a1-6)]Man(b1-4)GlcNAc(b1-4)[Fuc(a1-6)]GlcNAc
# Summary of the method: as §1
# [21] = molecular target: Gal(b1-4)GlcNAc(b1-3)[GlcNAc(b1-6)]Gal(b1-4)GlcNAc
# Summary of the method: as §1
# Gal3S(b1-3)GalNAc = molecular target: Gal3S(b1-3)GalNAc
# Summary of the method: as §1
# Gal3S6S(b1-4)GlcNAc6S = molecular target: Gal3S6S(b1-4)GlcNAc6S
# Summary of the method: as §1
# Gal6S(b1-4)Glc = molecular target: Gal6S(b1-4)Glc
# Summary of the method: as §1
# Gal6S(b1-4)GlcNAc = molecular target: Gal6S(b1-4)GlcNAc
# Summary of the method: as §1
# Glc(a1-6)Glc(a1-6)Glc = molecular target: Glc(a1-6)Glc(a1-6)Glc
# Summary of the method: as §1
# [22] = molecular target: Glc(a1-6)Glc(a1-6)Glc(a1-6)Glc
# Summary of the method: as §1
# [23] = molecular target: GlcNAc(b1-2)[GlcNAc(b1-4)]Man(a1-3)[GlcNAc(b1-2)Man(a1-6)]Man(b1-4)GlcNAc(b1-4)GlcNAc
# Summary of the method: as §1
# [24] = molecular target: GlcNAc(b1-2)[GlcNAc(b1-4)]Man(a1-3)[GlcNAc(b1-4)][GlcNAc(b1-2)[GlcNAc(b1-6)]Man(a1-6)]Man(b1-4)GlcNAc(b1-4)GlcNAc
# Summary of the method: as §1
binder,measurement,setting,value
PNGase F (Flavobacterium meningosepticum) (protein) GIPAPADNTVNIKTFDKVKNAFGDGLSQSAEGTFTFPADVTAVKTIKMFIKNECPNKTCLEWDRYANVYVKNKTTGEWYEIGRFITPYWVGTEKLPRGLEIDVTDFKSLLSGNTELKIYTETWLAKGREYSVDFDIVYGTPDYKYSAVVPVVQYNKSSIDGVPYGKAHTLALKKNIQLPTNTEKAYLRTTISGWGHAKPYDAGSRGCAEWCFRTHTIAINNSNTFQHQLGALGCSANPINNQSPGNWTPDRAGWCPGMAVPTRIDVLNNSLIGSTFSYEYKFQNWTNNGTNGDAFYAISSFVIAKSNTPISAPVVTNLDPHHHHHH,glycan array binding signal (z-score),[1],3.35
same,glycan array binding signal (z-score),[2],-0.517
same,glycan array binding signal (z-score),[3],0.038
same,glycan array binding signal (z-score),[4],-0.604
same,glycan array binding signal (z-score),[5],7.24
same,glycan array binding signal (z-score),[6],-0.942
same,glycan array binding signal (z-score),[7],4.52
same,glycan array binding signal (z-score),[8],-0.247
same,glycan array binding signal (z-score),[9],1.68
same,glycan array binding signal (z-score),[10],1.12
same,glycan array binding signal (z-score),[11],-0.29
same,glycan array binding signal (z-score),Gal(a1-3)GalNAc,-0.507
same,glycan array binding signal (z-score),[12],-0.31
same,glycan array binding signal (z-score),[13],-0.079
same,glycan array binding signal (z-score),[14],4.53
same,glycan array binding signal (z-score),[15],-1.25
same,glycan array binding signal (z-score),[16],2.77
same,glycan array binding signal (z-score),[17],0.974
same,glycan array binding signal (z-score),[18],3.43
same,glycan array binding signal (z-score),[19],0.367
same,glycan array binding signal (z-score),[20],0.345
same,glycan array binding signal (z-score),[21],3.02
same,glycan array binding signal (z-score),Gal3S(b1-3)GalNAc,-0.275
same,glycan array binding signal (z-score),Gal3S6S(b1-4)GlcNAc6S,3.81
same,glycan array binding signal (z-score),Gal6S(b1-4)Glc,0.11
same,glycan array binding signal (z-score),Gal6S(b1-4)GlcNAc,-0.941
same,glycan array binding signal (z-score),Glc(a1-6)Glc(a1-6)Glc,0.269
same,glycan array binding signal (z-score),[22],1.14
same,glycan array binding signal (z-score),[23],-0.836
same,glycan array binding signal (z-score),[24],-0.146
